{"source": "PubChem BioAssay AID686978", "about": "(National Center for Advancing Translational Sciences (NCATS), 2013)", "note": "Where “and” joins values, the source holds several entries; their conditions need not be identical. Equal entries are not always repeated. In all, about 420,000 compounds went through this assay and about 64,000 (15%) were called active. Roughly 27% stayed inconclusive and do not appear here. The list is a sample of the results. Unmarked numbers belong to inactive results. Calls come from the whole dose curve; as a rule, active = well fitted inhibition curve with a large enough effect; inconclusive = small, poorly fitted or top-dose-only effect; inactive = flat fitted curve, though single readings scatter. % is set by controls: 0 for no effect and ±100 for the full control effect; potency is the fitted concentration of half-maximal effect."}
{"assay": "qHTS for Inhibitors of human tyrosyl-DNA phosphodiesterase 1 (TDP1): qHTS in cells in absence of CPT; note: nearly all actives have a fitted effect of over 55% in size", "conditions": "DT40 Tdp1-/- hTDP1 cells, no CPT, ATP luminescence, 48 h; activity change, negative = growth inhibition: at 46.2 µM (top of the series)", "how_it_was_run": "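Luminescent ATP content (CellTiter-Glo) served as the growth readout. Knockout chicken DT40 cells expressing human TDP1 were exposed to compounds without camptothecin for a minimum 48 hr at 37 °C.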"}
{"molecule": "COC(=O)[C@@H]1C[C@H](NC(=O)c2ccccc2C(F)(F)F)CN1Cc1cccc(O)c1", "activity change, negative = growth inhibition": "-9.99%"}
{"molecule": "COc1ccc(-c2cc(C(=O)NCCCn3ccnc3)no2)cc1", "activity change, negative = growth inhibition": "-20.9%"}
{"molecule": "CCOC(=O)c1cc(NC(=O)c2cccnc2)ccn1", "activity change, negative = growth inhibition": "1.41%"}
{"molecule": "CSCCC(NC(=O)COc1ccccc1)C(=O)OCCOc1ccc(Br)cc1", "note": "(configuration not stated)", "activity change, negative = growth inhibition": "-13.5%"}
{"molecule": "COc1ncnc2sc3c(c12)CCCC3", "activity change, negative = growth inhibition": "-6.77%"}
{"molecule": "O=C(Nc1nnc(-c2ccccc2)o1)c1cccc(S(=O)(=O)N2CCOCC2)c1", "Potency": "16.4 µM (active)"}
{"molecule": "Cc1sc2ccccc2c1CNC[C@H]1O[C@@H](n2ccc(=O)[nH]c2=O)[C@H](O)[C@@H]1O", "activity change, negative = growth inhibition": "1.3%"}
{"molecule": "CCc1ccc(C2CC(=O)c3c([nH]c(C(=O)OCc4ccc(C)cc4)c3C)C2)cc1", "note": "(configuration not stated)", "Potency": "7.31 µM (active)"}
{"molecule": "O=C(COc1ccc(Cl)cc1)NCCSc1ccccc1", "activity change, negative = growth inhibition": "-24.2%"}
{"molecule": "COc1cc(NC(=S)NCc2ccco2)c(OC)cc1Cl", "activity change, negative = growth inhibition": "-6.81%"}
{"molecule": "COc1ccc(CNC(=O)c2c(C)cc(=O)oc2C)cc1OC", "activity change, negative = growth inhibition": "-9.12%"}
{"molecule": "Cc1nc2ccc(NC(=O)c3cccc(S(=O)(=O)N4CCOCC4)c3)cc2s1", "Potency": "20.6 µM (active)"}
{"molecule": "COC(C[C@@H]1O[C@@H]1C(=O)[C@H](C)OCc1ccccc1)OC", "activity change, negative = growth inhibition": "-4.23%"}
{"molecule": "CCOc1cccc2cc(-c3cn4c(n3)sc3cc(C)ccc34)c(=O)oc12", "activity change, negative = growth inhibition": "0.207%"}
{"molecule": "O=C1CN(C(=O)COc2c(Cl)cccc2Cl)c2ccccc2N1", "activity change, negative = growth inhibition": "-19.7%"}
{"molecule": "CCCc1cc(=O)[nH]c(SCC(=O)N2C(C)CCCC2C)n1", "note": "(configuration not stated)", "activity change, negative = growth inhibition": "-4.08%"}
{"molecule": "Cc1cccc(NC(=O)C2CC(=O)OC23CCCC3)c1", "note": "(configuration not stated)", "activity change, negative = growth inhibition": "15.3%"}
{"molecule": "COc1cc2c(cc1OC)C(C(=O)Nc1cc(C)c(OC)c(C)c1)CC(=O)N2", "note": "(configuration not stated)", "activity change, negative = growth inhibition": "-8.04%"}
{"molecule": "CSc1ncc(C(=O)NCCCc2ccccc2)c(C)n1", "activity change, negative = growth inhibition": "-19.9%"}
{"molecule": "O=NN(CCCl)C(=O)NCCc1cccc[n+]1[O-]", "activity change, negative = growth inhibition": "-3.59%"}
{"molecule": "COC(=O)CN1C(C)=Nc2ccc(Br)cc2C1c1ccccc1", "note": "(configuration not stated)", "activity change, negative = growth inhibition": "-22.8%"}
{"molecule": "Cc1ccc(CN2CCNC(=O)C2CC(=O)NCc2csc(C(C)C)n2)cc1", "note": "(configuration not stated)", "activity change, negative = growth inhibition": "-4.7%"}
{"molecule": "Cc1ccc(C)c(-n2ccnc2SCC(N)=O)c1", "activity change, negative = growth inhibition": "-0.269%"}
{"molecule": "CCC(CC)c1nnc(NC(=O)C2=COCCO2)s1", "activity change, negative = growth inhibition": "2.02%"}
{"molecule": "O=C(CCNC(=O)c1ccc(Cl)cc1)NC1CCCc2ccccc21", "note": "(configuration not stated)", "activity change, negative = growth inhibition": "4.52%"}
{"molecule": "O=C(c1ccccc1)c1ccc(OC(=O)N2CCCC2)cc1", "activity change, negative = growth inhibition": "-25%"}
{"molecule": "Fc1ccc(-c2ccc(CNCc3ccccn3)o2)cc1Cl", "Potency": "20.6 µM (active)"}
{"molecule": "CC1CCN(c2ccc(C(=O)Nc3nnc(C4CC4)s3)cc2[N+](=O)[O-])CC1", "activity change, negative = growth inhibition": "-21.5%"}
{"molecule": "COC(=O)CSc1nccc(-c2cccs2)n1", "activity change, negative = growth inhibition": "-0.533%"}
{"molecule": "O=C(Nc1ccc(Cl)cc1)c1csc([C@@H]2O[C@H](CO)[C@H](O)[C@H](O)[C@H]2O)n1", "activity change, negative = growth inhibition": "-0.432%"}
{"molecule": "CCOc1ccc(N(CC(=O)NCc2ccc(OC)cc2)S(=O)(=O)c2c(C)noc2C)cc1", "activity change, negative = growth inhibition": "3.66%"}
{"molecule": "Cn1c(SCc2ccc(F)cc2)nnc1-c1ccncc1", "activity change, negative = growth inhibition": "6.54%"}
{"molecule": "O=C(CC1SCCNC1=O)Nc1ccc(Cl)c(Cl)c1", "note": "(configuration not stated)", "activity change, negative = growth inhibition": "6.06%"}
{"molecule": "CC(=O)c1ccc(N2CCN(CC(O)c3ccccc3)CC2)cc1", "note": "(configuration not stated)", "activity change, negative = growth inhibition": "-1.93%"}
{"molecule": "CCCCCCCC/C=C\\CCCCCCCC(=O)OC[C@H](CO)OC(C)=O", "activity change, negative = growth inhibition": "-8.7% [at 4.12 µM]"}
{"molecule": "CCOCc1nnc(NC(=O)CSc2ccc(C)cc2)s1", "activity change, negative = growth inhibition": "-19.2%"}
{"molecule": "Cc1nccn1CCCNC(=O)CC1C(=O)NCCN1Cc1ccc(Cl)c(F)c1", "note": "(configuration not stated)", "activity change, negative = growth inhibition": "-10.3%"}
{"molecule": "O=C(NCCCNCc1ccccc1)c1ccc(/C=N/O)nc1", "activity change, negative = growth inhibition": "3.22%"}
{"molecule": "Brc1cccc[n+]1Cc1cccc(C[n+]2ccccc2Br)c1", "Potency": "20 µM (active)"}
{"molecule": "O=C1OC(Oc2ccc(Br)cc2)(c2ccccc2)c2ccccc21", "note": "(configuration not stated)", "activity change, negative = growth inhibition": "-16.8%"}
{"molecule": "CN(Cc1ccccc1)C(=O)c1cn(C)c2ccc(S(=O)(=O)N(C)C3CCCCC3)cc2c1=O", "activity change, negative = growth inhibition": "-14.9%"}
{"molecule": "COc1cc(-c2c(-c3ccc4c(c3)OCO4)noc2C)ccc1F", "Potency": "17.8 µM (active) and 16.4 µM (active)"}
{"molecule": "COc1cc(C(=O)NC2CCN(C)CC2)ccc1Nc1ncc2c(n1)N(C1CCC(O)CC1)CCC(=O)N2C", "note": "(configuration not stated)", "Potency": "16.4 µM (active)"}
{"molecule": "Cc1cccc(NC(=O)/C(=C\\c2ccco2)NC(=O)c2ccccc2)c1", "activity change, negative = growth inhibition": "5.21%"}
{"molecule": "COc1ccc(-c2nc(CS(=O)CC(=O)NCc3cccnc3)c(C)o2)cc1OC", "note": "(configuration not stated)", "Potency": "inactive"}
{"molecule": "Cc1ccc(NC(=O)Cn2cnc3nc4c(cc3c2=O)CCCC4)cc1Cl", "activity change, negative = growth inhibition": "2.29%"}
{"molecule": "COc1ccc(C(=O)NC(=S)Nc2ccc(N3CCCC3)cc2)cc1OC", "Potency": "8.2 µM (active)"}
{"molecule": "Cc1cccc(-n2c(SCC(=O)Nc3cccc(S(=O)(=O)NC4=NCCCCC4)c3)nc3ccccc3c2=O)c1C", "Potency": "16.4 µM (active)"}
{"molecule": "CCc1cc(-c2nnc(SCC(=O)NC3CC3)n2C)cs1", "activity change, negative = growth inhibition": "1.5%"}
{"molecule": "COc1cc(CNC2CCCC2)c(Br)cc1OCc1ccccc1", "Potency": "16.4 µM (active)"}
{"molecule": "Cc1ccc(OCC(=O)Nc2ccc(OCc3cc(=O)n4c(C)csc4n3)cc2)cc1C", "activity change, negative = growth inhibition": "-20.7%"}
{"molecule": "CN(C)NC(=O)C(NC(=O)c1ccc(N)cc1)C12CC3CC(CC(C3)C1)C2", "note": "(configuration not stated)", "activity change, negative = growth inhibition": "1.51%"}
